A selection: hits, their analogues and other compounds. The true share with any hit is near 19%.
IL-1B inflam inh – inflammasome signaling inhibition, IL-1 beta readout | THP-1 LPS/ATP IL-1B secretion, AlphaLISA, 16 h; hits give low values | activity change, % at 57.5 µM | 4.7% of 360,000 active | AID 743279; in the data active means activity change below about -50%; inconclusive means mostly about -30% to -49%
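Secreted IL-1B measured by AlphaLISA bead assay after 16 h compound exposure of THP-1 cells; compounds (final up to 57.5 uM) added 1 h before LPS (250 ng/mL) and ATP (1.25 mM) stimulation; lower signal means less secretion.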
HT1080-NT tox – kills 2HG-producing HT-1080-NT fibrosarcoma cells; HT-1080-NT fibrosarcoma viability, CellTiter-Glo ATP luminescence, 48 h; Potency, µM (doses to about 46.1 µM), for the others: at the top dose activity, negative = less viability, actives largely listed as cytotoxic; 1.6% of 360,000 active; AID 686970;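 further: NT is the 2HG producing partner of a matched IDH1 knockdown line; potency means the concentration at half of the fitted maximal effect; 0% = DMSO-treated cells and -100% = media-only wells without cells; nearly all actives have a fitted effect of over 55% in size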
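Toxicity toward the 2HG-producing NT line was scored as %Activity, normalised to DMSO and no-cell wells, from CellTiter-Glo luminescence after 48 hours' treatment.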
TDP1 cell CPT – DT40-hTDP1 cell growth loss with CPT; chicken DT40 Tdp1-/-;hTDP1 cells + 20 nM CPT, ATP luminescence, 48 h; 12% of 420,000 active; Potency, µM (top dose mostly 46.2 µM), without a hit: top-dose activity change, negative = growth inhibition, hits mostly inhibitors; further: potency means the concentration at half of the fitted maximal effect; nearly all actives have a fitted effect of over 55% in size
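Cell growth measured by CellTiter-Glo luminescence after a minimum 48 h, 37 C compound exposure with 20 nM CPT in Tdp1-knockout DT40 cells stably expressing hTDP1, seeded 400/well; qHTS titration format.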
HT1080 IDH1KD tx – toxicity to HT-1080 IDH1 knockdown cells (counter line); HT-1080 IDH1 knockdown viability, ATP luminescence, 48 h; Potency, µM (top dose mostly 46.1 µM), for the others: at the highest dose activity, negative = toxicity, usual class: cytotoxic; 2% of 360,000 active;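 further: potency means the concentration at half of the fitted maximal effect; 0% = DMSO wells and -100% = cell-free medium wells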
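% activity derives from luminescence (CellTiter-Glo), normalised to DMSO and no-cell wells. HT-1080-IDH1KD cells, 750/well, had 48 h compound exposure at 37 °C.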
DT40 TDP1 no CPT – qHTS for Inhibitors of human tyrosyl-DNA phosphodiesterase 1 (TDP1): qHTS in cells in absence of CPT; 15% of 420,000 active; DT40 Tdp1-/- hTDP1 cells, no CPT, ATP luminescence, 48 h; AID 686978, 2013; Potency, µM (highest dose often 46.2 µM), without a hit: top-dose activity change, negative = growth inhibition, actives largely listed as inhibitors; further: potency means the concentration at half of the fitted maximal effect; nearly all actives have a fitted effect of over 55% in size
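Compound effects on proliferation are scored in DT40 Tdp1-/-;hTDP1 cells in the absence of CPT. ATP levels (CellTiter-Glo luminescence) are recorded after a ≥48 hr, 37 °C incubation.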
An asterisk follows results filed as active; i = inactive; ? = inconclusive; . = no result shown. Unless noted, the call rests on the fitted dose curve; in most records, active means well fitted curve in the direction sought with a large enough effect; inconclusive means small, poorly fitted or top-dose-only effect, or another doubt; inactive means no such curve, though single readings can be large; an effect the other way counts as inactive or inconclusive. Unless noted, on the % scale 0 is the no-effect control and ±100 the full control effect.

SMILES | IL-1B inflam inh | HT1080-NT tox | TDP1 cell CPT | HT1080 IDH1KD tx | DT40 TDP1 no CPT
C=C(C)CCC1(C)NC(=O)N(c2ccccc2)N1 (stereo not given) | . | 9.2µM* | -1.5% | 14.6µM* | -18.1%
CC1(C(=O)NCc2cccc3ccccc23)CCN1Cc1cc2ccccc2o1 (stereo not given) | -16.2 | ? | ? | ? | ?
COc1ccccc1NC(=O)COC(=O)C1C2CC3OC(=O)C1C3C2 (stereo not given) | -2.9 | -5.6% | -11.0% | -3.9% | -18.2%
Cc1noc(C)c1NC(=O)N(C)C[C@@H]1Oc2ccc(NC(=O)Cc3cn(C)c4ccccc34)cc2CC(=O)N([C@H](C)CO)C[C@@H]1C | 1.6 | 10.1% | -9.1% | -0.6% | ?
Cc1cc(C)cc(N(CC(=O)NCc2ccccc2Cl)S(=O)(=O)c2c(C)noc2C)c1 | . | . | ? | . | 23.1µM*
Cc1ccc(Cn2c(C)c(CNC3CCCCC3)c(C(=O)O)c2C)cc1 | . | . | 0.4% | . | -8.2%
CC(=O)CCc1oc2ccc(C)cc2c1-c1ccc(C)o1 | -1.1 | -17.2% | 11.6µM* | -10.3% | 14.6µM*
c1cc2c(cc1C1=Nn3c(nnc3C3CCCCC3)SC1)OCO2 | 0.0 | 0.0% | 18.4µM* | -13.8% | 13µM*
O=C(c1ccc(S(=O)(=O)N2CCCCC2)cc1)N1CCN(CCN2C(=O)c3cccc4cccc(c34)C2=O)CC1 | -3.1 | 3.0% | 13µM* | -2.9% | 11.6µM*
CCCOc1ccc(NC(=O)CC2C(=O)N(c3cccc(OC)c3)C(=O)N2Cc2cccs2)cc1 (stereo not given) | . | . | ? | . | 20.6µM*
O=C(Nc1cccc(Cl)c1N1CCCC1)c1cccc(-c2cc3ccccc3oc2=O)c1 | 33.9 | 3.4% | 18.4µM* | 1.0% | ?
CCOc1cc(S(=O)(=O)NCc2ccco2)c(OCC)cc1-n1cnnn1 | 0.7 | -0.4% | -6.6% | 24.5% | 8.9%
Cc1cc(C(=O)OCC(=O)NC2CCS(=O)(=O)C2)c(C)n1-c1ccccc1 (stereo not given) | -12.7 | -5.7% | ? | -4.3% | 11.6µM*
CCOC(=O)c1c(-c2ccc(C)o2)csc1NC(=O)CN1CCOCC1 | -8.2 | -12.3% | 16.4µM* | -7.0% | 16.4µM*
CCOC(=O)CC1(CC)Oc2ccccc2N1S(=O)(=O)c1ccc(C)cc1 (stereo not given) | 1.1 | ? | 23.1µM* | ? | ?
O=C(NC1CCCCC1)c1cc(S(=O)(=O)N2CCCCC2)ccc1N1CCOCC1 | 9.9 | -0.3% | -16.8% | 0.1% | -23.9%
CCCC(=O)NC(C)c1nc2ccccc2n1Cc1ccccc1 (stereo not given) | . | . | -17.2% | . | ?
CCS(=O)(=O)c1ccc2oc(SCC(=O)NCc3ccccc3)nc2c1 | 18.8 | 5.8% | 7.2% | 16.2% | -10.2%
O=C(c1ccc(NS(=O)(=O)c2ccc(F)cc2)cc1)N1CCCCCC1 | -17.3 | -14.7% | ? | -7.6% | ?
CC(=O)c1cc2ccccc2c2ccccc12 | . | . | 3.9% | . | -22.2%
CC(=O)N1c2ccc(S(=O)(=O)NCC3CCC(C(=O)N4CCCC(C)C4)CC3)cc2CC1C (stereo not given) | -10.2 | 1.7% | 16.4µM* | -0.5% | ?
CN(CCc1ccccc1)C(=O)c1ccc(NC(=O)Cc2ccc(NC(=O)C3CCN(C(=O)C4CCC4)CC3)cc2)cc1 | ? | -5.6% | ? | -17.6% | 10.3µM*
O=C(Nc1cccnc1Cl)c1ccc2c(Cl)c3c(nc2c1)CCC3 | . | -11.2% | ? | -8.8% | ?
Cc1nc(-c2c(-c3ccc(O)cc3O)noc2C(F)(F)F)cs1 | 13.4 | -10.9% | 18.4µM* | -13.7% | 16.4µM*
CC(=O)Nc1ccc(NC(=O)C(C)OC(=O)C2CCCCC2)cc1 (stereo not given) | 1.6 | -6.9% | -12.9% | -3.6% | -17.5%
SMILES | IL-1B inflam inh | HT1080-NT tox | TDP1 cell CPT | HT1080 IDH1KD tx | DT40 TDP1 no CPT
O=C(Nc1nc(-c2cccnc2)cs1)c1cccc([N+](=O)[O-])c1 | -8.4 | 8.0% | -16.9% | 0.7% | 23.1µM*
COc1cccc(OC)c1C(=O)OCc1c(-c2ccccc2)ncc2ccccc12 | -6.8 | -1.8% | 20.6µM* | -1.4% | 18.4µM*
C/C(=N\NC(=O)c1nnn(-c2nonc2N)c1CN1CCCCC1)c1ccccc1O | 94.7 | ? | 10.3µM* | ? | 13µM*
Cc1nnc(N/N=C/c2c(Cl)cccc2Cl)n1N | -104.6* | -0.3% | -6.9% | -5.0% | -16.3%
CCOC(=O)N1CCN(C(=O)c2ccccc2-c2ccccc2)CC1 | 26.6 | 10.3µM* | 3.66µM* | 7.31µM* | 3.26µM*
CC(C)Sc1nc2sc3c(c2c(=O)n1-c1ccccc1)CCCC3 | . | . | ? | . | 18.4µM*
N=C(C[C@@H](O)COc1ccccc1-c1ccccc1)N1CCCCC1 | . | . | 2.99µM* | . | 3.76µM*
CC(=O)c1ccc(OCCCC(=O)NCCc2ccccc2)cc1 | -0.2 | 11.9% | 11.8% | 10.9% | 9.7%
O=C(c1nc(-c2ccccc2)n(-c2ccccc2)n1)N1CCN(S(=O)(=O)c2ccccc2)CC1 | -28.7 | -8.4% | -29.7% | -0.1% | ?
O=C(Nc1ncc([N+](=O)[O-])s1)c1cccc([N+](=O)[O-])c1 | 0.0 | -2.2% | 9.2µM* | -1.7% | 20.6µM*
COc1ccc(CNC(=O)c2ccc(Cn3nc(C)cc3C)o2)cc1 | -24.8 | 10.5% | -21.0% | 3.8% | 10.6%
CC(=O)Nc1c(-c2ccccc2)nc2ncccn12 | 11.0 | 0.1% | 8.8% | 7.0% | -6.4%
COc1cccc(Cn2c(=O)c(-c3ccc(F)cc3)nc3cnc(N4CCNCC4)nc32)c1 | . | . | 13µM* | . | 23.1µM*
O=C(CNS(=O)(=O)c1ccccc1)Nc1ccc2c(c1)OCO2 | -12.8 | 20.3% | ? | 12.2% | -17.2%
COc1ccc(OC)c(NC(=O)CSc2nnc3ccc4ccccc4n23)c1 | . | . | ? | . | 20.6µM*
O=C(Nc1ccc(C(=O)N2CCOCC2)cc1)c1cccc([N+](=O)[O-])c1 | -8.8 | -3.7% | -1.7% | 2.4% | -23.9%
COCCN(C(=O)COC(=O)c1oc2ccc(OC)cc2c1C)c1c(N)n(Cc2ccccc2)c(=O)[nH]c1=O | i | 0.2% | -2.1% | 3.9% | 0.1%
Cc1ccc(C)c(NC(=S)N2CCCCCC2)c1 | 25.1 | 4.6% | 20.6µM* | 1.2% | 16.4µM*
O=S(=O)([N-]c1nc2ccccc2nc1-n1cc[n+](Cc2ccccc2)c1)c1ccc(Br)cc1 | . | 0.7% | -16.4% | 3.3% | ?

Compound activity as filed in PubChem.
